# Laboratory results reported in PubChem BioAssay (Tox21).
# Values without a mark were called inactive. Records with an inconclusive call do not appear. Entries that show only a call come without a potency. Calls of active or inactive are those of the source. Unless noted, calls come from the whole dose curve; as a rule, active = well fitted curve in the direction sought with a large enough effect in the repeat runs; inconclusive = weak or mixed curves; inactive = no such curve, though single readings can be large; an effect the other way counts as inactive or inconclusive.
# What was measured:
# [1] = qHTS assay to identify small molecule agonists of the RXR signaling pathway - cell viability counter screen (AID 1159529); note: nearly all actives have a fitted effect of over 50% in size
# Summary of the method: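 Compounds dissolved in DMSO were pinned onto HEK 293T cells carrying a beta-lactamase reporter under RXR-alpha control and incubated 16 hr. Cytotoxicity was then quantified by CellTiter-Glo luminescence.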
# [2] = qHTS assay to identify small molecule antagonists of the retinoid acid receptor (RAR) signaling pathway - cell viability counter screen (AID 1159551); note: nearly all actives have a fitted effect of over 35% in size
# Summary of the method: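 Cytotoxicity counter screen: ATP content quantified by CellTiter-Glo luminescence in C3RL4 cells treated 6 hr at 37 C with compound and retinol (1 uM final). Cells plated at 1,000/well and cultured overnight before dosing.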
# [3] = qHTS assay to identify small molecule agonists of the retinoic acid receptor (RAR) signaling pathway (AID 1159553)
# Summary of the method: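 Luminescence was measured 30 min after luciferase reagent addition at room temperature. Before that, C3RL4 reporter cells (1,000 per well, plated overnight) were treated with compound for 6 hr at 37 C and 5% CO2.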
# [4] = qHTS assay to identify small molecule antagonists of the estrogen related receptor (ERR) signaling pathway from Tox21 library - cell viability counter screen (AID 1224834); note: nearly all actives have a fitted effect of over 30% in size
# Summary of the method: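 CellTiter-Fluor fluorescence, read after 30 min at 37 C, measures viability of ERR cells. Cells plated at 2,000/well and incubated 6 h before pin-tool compound addition, then exposed 17.5 hours at 37 C.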
# [5] = target: Luciferin 4-monooxygenase (Photinus pyralis) (UniProt P08659); experiment: qHTS assay to identify small molecule inhibitors of firefly luciferase (AID 1224835); note: nearly all actives have a fitted effect of over 25% in size; note: potency is the fitted concentration of half-maximal effect
# Summary of the method: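 Biochemical qHTS: compounds run as interplate titrations against purified firefly enzyme, with D-luciferin and ATP each at its KM concentration. Light output recorded by CCD imaging.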
# [6] = qHTS assay to identify small molecule agonists of the constitutive androstane receptor (CAR) signaling pathway - cell viability counter screen (AID 1224836); note: nearly all actives have a fitted effect of over 45% in size
# Summary of the method: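 23 h treatment, 37 C, 5% CO2. Cell line: HepG2 stably expressing hCAR with a CYP2B6-2.2kb construct. Co-treatment: PK11195, 0.75 uM final. Read-out: CellTiter-Fluor fluorescence intensity.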
# [7] = qHTS assay to identify small molecule antagonists of the constitutive androstane receptor (CAR) signaling pathway - cell viability counter screen (AID 1224837); note: nearly all actives have a fitted effect of over 45% in size
# Summary of the method: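 Cytotoxicity counter-screen: CellTiter-Fluor fluorescence after 23 h compound exposure (15-point qHTS) in double-stable HepG2-CYP2B6-hCAR cells, with 50 nM CITCO added.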
# [8] = target: Nuclear receptor subfamily 1 group I member 3 (Homo sapiens) (UniProt Q14994); experiment: qHTS assay to identify small molecule antagonists of the constitutive androstane receptor (CAR) signaling pathway (AID 1224838);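 note: HepG2 cells stably expressing hCAR with CYP2B6 luciferase reporter stimulated by CITCO; nearly all actives have a fitted effect of over 40% in size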
# Summary of the method: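 Antagonism measured as luciferase signal (ONE-Glo, 30 min, room temperature) in CAR-stimulated cells: HepG2-CYP2B6-hCAR double-stable line exposed 24 hr at 37 C to compound in a 15-point series plus 50 nM CITCO.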
# [9] = target: Nuclear receptor subfamily 1 group I member 3 (Homo sapiens) (UniProt Q14994); experiment: qHTS assay to identify small molecule agonists of the constitutive androstane receptor (CAR) signaling pathway (AID 1224839); note: nearly all actives have a fitted effect of over 15% in size; note: potency is the fitted concentration of half-maximal effect;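 for activation: HepG2 cells stably carrying human CAR and a CYP2B6 luciferase reporter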
# Summary of the method: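 Compounds tested at 15 concentrations on HepG2 cells stably harbouring hCAR and CYP2B6-2.2kb reporter constructs, co-treated with PK11195 (0.75 uM final), 24 h at 37 C; luminescent reporter signal quantified.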
# [10] = qHTS assay to identify small molecule antagonists of the estrogen related receptor signaling pathway with the pleiotropic PPARgamma coactivator (PGC) from Tox21 10K library - cell viability counter screen (AID 1224840; active = well fitted cell-killing curve with a large enough effect in the repeat runs, not every such curve was filed as active; note: nearly all actives have a fitted effect of over 40% in size)
# Summary of the method: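 Counter-screen for cytotoxicity: after 17.5 h compound exposure at 37 C, CellTiter-Fluor reagent added to PGC/ERR cells for 30 min and fluorescence read. Cells were seeded at 2,000 per well 6 h before dosing.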
# [11] = qHTS assay to identify small molecule antagonists of the estrogen related receptor signaling pathway with the pleiotropic PPARgamma coactivator (PGC) from Tox21 10K library (AID 1224841; call rule not given here; note: actives are mostly falling curves and most rising ones were filed inactive; nearly all actives have a fitted effect of over 50% in size)
# Summary of the method: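 Luminescence (One-Glo, 30 min at room temperature) after 18 h compound treatment at 37 C of PGC/ERR reporter cells plated at 2,000 cells/well and settled 6 h beforehand.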
# [12] = target: Thyrotropin receptor (Homo sapiens) (UniProt P16473); experiment: qHTS assay to identify small molecule agonists of the thyroid stimulating hormone receptor (TSHR) signaling pathway (AID 1224843; calls by dose curve; note: nearly all actives have a fitted effect of over 45% in size)
# Summary of the method: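 Agonist-mode screen: TSHR HEK293 cells received test chemicals for half an hour at room temperature, then HTRF cAMP detection reagents for one hour prior to fluorescence measurement. Each chemical ran as a 15-concentration series, triplicated.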
# [13] = qHTS assay to identify small molecule agonists of the hypoxia (HIF-1) signaling pathway - cell viability counter screen (AID 1224844; calls by dose curve; note: nearly all actives have a fitted effect of over 50% in size)
# Summary of the method: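 Cytotoxicity measured by CellTiter-Glo ATP luminescence in the wells also read for beta-lactamase signal. Cells were HRE-bla ME-180 (2,000/well, 0.5% dialyzed FBS), exposed to compounds for 17 h at 37C.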
# [14] = qHTS assay to identify small molecule agonists of the hypoxia (HIF-1) signaling pathway (AID 1224846; active = well fitted activation curve with a large enough effect in the signal ratio in the repeat runs, not every such curve was filed as active; the % refers to the signal ratio)
# Summary of the method: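 Compounds added to ME-180 cells carrying hypoxia-response-element beta-lactamase reporter (0.5% dialyzed FBS, 5 h preplating), 17 h at 37C; agonist activity detected by CCF4-AM B/G FRET read-out.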
# [15] = qHTS assay to identify small molecule antagonists of the estrogen related receptor (ERR) signaling pathway from Tox21 library (AID 1224848); note: nearly all actives have a fitted effect of over 50% in size
# Summary of the method: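 Quantitative high-throughput format: ERR reporter cells (2,000/well) pre-incubated 6 h, treated 18 h at 37 C with compounds in DMSO alongside positive and negative controls, then read by ONE-Glo luminescence.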
# [16] = qHTS assay to identify small molecule agonists of the estrogen related receptor (ERR) signaling pathway from Tox21 library (AID 1224849; calls by dose curve; note: nearly all actives have a fitted effect of over 15% in size); conditions: ERR reporter cell line, ONE-Glo luciferase, 18 h; at 92.4 µM (top of the series) unless noted
# Summary of the method: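 Luminescent agonist read-out (One-Glo, 30-minute room-temperature incubation) following 18-hour compound treatment at 37 C of the ERR cell line, which had been plated 6 hours before dosing.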
# [17] = qHTS assay to identify small molecule agonists of H2AX - cell viability counter screen (AID 1224847; calls by dose curve; note: top concentration of the series differs between compounds; nearly all actives have a fitted effect of over 30% in size)
# Summary of the method: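 Compounds tested at 15 concentrations were incubated 3 hr at 37C with wild-type CHO-K1 cells; cellular ATP-based luminescence (CellTiter-Glo) indicated viability.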
# [18] = qHTS assay to identify small molecule agonists of the estrogen related receptor signaling pathway with the pleiotropic PPARgamma coactivator (PGC) from Tox21 10K library (AID 1224842); note: nearly all actives have a fitted effect of over 15% in size
# Summary of the method: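 PGC/ERR reporter cell line, 2,000 cells per well, incubated 6 h at 37 C before 23 nL compound in DMSO was added. After 18 h at 37 C, One-Glo luminescence read following 30 min at room temperature.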
# [19] = qHTS assay to identify small molecule agonists of H2AX (AID 1224845; active = well fitted activation curve with a large enough effect in the signal ratio in the repeat runs, not every such curve was filed as active; the % refers to the signal ratio)
# Summary of the method: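 Wild-type CHO-K1 cells, plated overnight, exposed 3hr at 37C to 15 concentrations (0.76% DMSO final). Lysed, then HTRF anti-pH2AX (S139) cryptate and anti-H2AX-d2 antibodies, 24 hr room temperature; 665/620 nm emission read.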
# [20] = qHTS assay to identify small molecule antagonists of the retinoic acid receptor (RAR) signaling pathway (AID 1159552; note: nearly all actives have a fitted effect of over 50% in size)
# Summary of the method: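 Test chemicals and DMSO controls were pin-transferred onto C3RL4 cells a day after seeding; retinol (1 uM final) followed at once. Luminescent reporter output was quantified after 6 hr of co-incubation and 30 min with detection reagent.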
# Sequence of Thyrotropin receptor (Homo sapiens) (P16473 whole entry, looked up): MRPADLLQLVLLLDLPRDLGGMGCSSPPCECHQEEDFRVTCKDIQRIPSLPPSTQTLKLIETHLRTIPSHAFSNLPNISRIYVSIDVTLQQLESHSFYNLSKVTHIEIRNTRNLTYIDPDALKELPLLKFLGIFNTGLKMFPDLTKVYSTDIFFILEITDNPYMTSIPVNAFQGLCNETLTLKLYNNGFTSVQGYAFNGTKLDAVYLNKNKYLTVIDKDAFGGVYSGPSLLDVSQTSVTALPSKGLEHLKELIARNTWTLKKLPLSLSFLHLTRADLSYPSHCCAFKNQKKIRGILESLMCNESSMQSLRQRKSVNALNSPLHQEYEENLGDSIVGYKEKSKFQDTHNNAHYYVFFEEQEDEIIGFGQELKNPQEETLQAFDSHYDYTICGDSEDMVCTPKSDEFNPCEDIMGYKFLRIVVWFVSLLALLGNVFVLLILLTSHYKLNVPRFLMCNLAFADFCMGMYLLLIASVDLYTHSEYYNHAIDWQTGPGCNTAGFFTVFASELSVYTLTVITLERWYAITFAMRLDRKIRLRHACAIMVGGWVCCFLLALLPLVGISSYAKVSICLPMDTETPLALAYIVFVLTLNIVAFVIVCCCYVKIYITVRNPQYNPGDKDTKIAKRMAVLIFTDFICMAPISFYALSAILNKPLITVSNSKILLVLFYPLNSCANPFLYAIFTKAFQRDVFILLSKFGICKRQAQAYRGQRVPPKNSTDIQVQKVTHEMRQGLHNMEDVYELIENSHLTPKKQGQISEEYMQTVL
# Sequence of Luciferin 4-monooxygenase (Photinus pyralis) (P08659 whole entry, looked up): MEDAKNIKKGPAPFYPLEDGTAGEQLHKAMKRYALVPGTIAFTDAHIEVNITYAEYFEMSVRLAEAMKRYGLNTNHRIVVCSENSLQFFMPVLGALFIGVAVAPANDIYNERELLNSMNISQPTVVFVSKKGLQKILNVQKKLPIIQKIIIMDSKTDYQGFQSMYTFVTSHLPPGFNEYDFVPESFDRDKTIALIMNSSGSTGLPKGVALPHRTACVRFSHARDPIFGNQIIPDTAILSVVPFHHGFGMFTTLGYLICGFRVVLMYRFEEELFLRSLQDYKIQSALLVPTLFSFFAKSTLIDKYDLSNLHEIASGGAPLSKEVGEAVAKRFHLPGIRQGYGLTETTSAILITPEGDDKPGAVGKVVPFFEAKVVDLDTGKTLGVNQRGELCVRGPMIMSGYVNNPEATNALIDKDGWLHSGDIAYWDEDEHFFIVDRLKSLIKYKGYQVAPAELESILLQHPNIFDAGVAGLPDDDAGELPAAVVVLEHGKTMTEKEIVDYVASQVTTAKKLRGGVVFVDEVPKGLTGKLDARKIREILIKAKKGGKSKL
# Sequence of Nuclear receptor subfamily 1 group I member 3 (Homo sapiens) (Q14994 whole entry, looked up): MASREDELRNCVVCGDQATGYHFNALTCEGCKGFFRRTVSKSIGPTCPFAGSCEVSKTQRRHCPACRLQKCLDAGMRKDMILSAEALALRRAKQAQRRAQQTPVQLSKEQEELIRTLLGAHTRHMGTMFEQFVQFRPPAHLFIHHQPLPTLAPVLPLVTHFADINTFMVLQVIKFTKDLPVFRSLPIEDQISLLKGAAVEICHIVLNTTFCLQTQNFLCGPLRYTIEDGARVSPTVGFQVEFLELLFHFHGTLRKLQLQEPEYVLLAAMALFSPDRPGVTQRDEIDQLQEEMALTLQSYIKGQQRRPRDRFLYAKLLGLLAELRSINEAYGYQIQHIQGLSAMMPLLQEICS
SMILES,Potency [1],outcome [2],Potency [3],outcome [4],Potency [5],outcome [6],outcome [7],outcome [8],Potency [9],outcome [10],Potency [11],Potency [12],outcome [13],outcome [14],outcome [15],"activity change, positive = activation [16]",outcome [17],Potency [18],outcome [19],outcome [20]
CC(=O)c1ccc2ccc3ccccc3c2c1,inactive,inactive,inactive,inactive,31.5 µM (active),inactive,inactive,inactive,60.8 µM (active),inactive,inactive,inactive,inactive,inactive,inactive,8.72%,–,–,–,–
CCCCCC(=O)CC,inactive,inactive,–,inactive,inactive,inactive,inactive,inactive,inactive,–,–,inactive,inactive,–,–,–,inactive,–,–,–
CCCc1ncc(C(=O)O)s1,inactive,inactive,inactive,inactive,inactive,inactive,–,inactive,inactive,–,inactive,–,inactive,inactive,inactive,3.45% [at 42.5 µM],inactive,inactive,inactive,–
O=C(O)P(=O)(O)O,inactive,inactive,inactive,inactive,inactive,inactive,inactive,inactive,inactive,inactive,–,inactive,inactive,–,–,–,–,–,inactive,–
Cc1ccccc1C#N,inactive,inactive,inactive,inactive,inactive,inactive,inactive,inactive,inactive,inactive,–,inactive,inactive,inactive,–,–,inactive,–,inactive,–
CC(C)(C)c1ccc(N)cc1,inactive,inactive,inactive,inactive,inactive,inactive,inactive,inactive,inactive,–,inactive,–,inactive,inactive,inactive,–,inactive,–,inactive,–
CO/N=C(\C(=O)O)c1csc(NC(=O)CCl)n1,inactive,–,inactive,inactive,inactive,inactive,inactive,inactive,inactive,inactive,inactive,–,inactive,inactive,inactive,4.95% [at 42.5 µM],inactive,inactive,–,inactive
